The supplement of paper PMC8728848
The sample as a whole holds a higher share of the strongest signals than the screen did.

How the values were obtained:
Assay in all cases: glycan array binding signal (z-score within array); higher = stronger binding
Conditions in all cases: glycan notation: IUPAC condensed, linker removed
Fuc(a1-2)Gal = target: Fuc(a1-2)Gal
In short: (§1)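 The binding signal is a Z-score computed within each array and averaged over linkers. Arrays of the same protein sequence at different concentrations or buffers were also averaged together. Data originate from 3228 arrays in the Consortium for Functional Glycomics database, kept only where the protein sequence was available.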

[1] = target: Fuc(a1-2)Gal(b1-4)GlcNAc(b1-2)Man(a1-3)[Fuc(a1-2)Gal(b1-4)GlcNAc(b1-2)Man(a1-6)]Man(b1-4)GlcNAc(b1-4)GlcNAc
In short: as §1

[2] = target: Fuc(a1-2)Gal(b1-4)GlcNAc6S
In short: as §1

[3] = target: Fuc(a1-2)[GalNAc(a1-3)]Gal
In short: as §1

[4] = target: Fuc(a1-2)[GalNAc(a1-3)]Gal(b1-3)GalNAc(b1-3)Gal(a1-4)Gal(b1-4)Glc
In short: as §1

[5] = target: Fuc(a1-2)[GalNAc(a1-3)]Gal(b1-4)GlcNAc(b1-2)Man(a1-3)[Fuc(a1-2)[GalNAc(a1-3)]Gal(b1-4)GlcNAc(b1-2)Man(a1-6)]Man(b1-4)GlcNAc(b1-4)GlcNAc
In short: as §1

[6] = target: Fuc(a1-3)[Gal(b1-4)]GlcNAc(b1-3)GalNAc
In short: as §1

[7] = target: Fuc(a1-3)[Gal(b1-4)]GlcNAc(b1-4)Gal(b1-4)[Fuc(a1-3)]GlcNAc(b1-4)Gal(b1-4)[Fuc(a1-3)]GlcNAc
In short: as §1

[8] = target: Fuc(a1-3)[GalNAc(b1-4)]GlcNAc
In short: as §1

[9] = target: Fuc(a1-3)[GalNAc(b1-4)]GlcNAc6S
In short: as §1

[10] = target: Gal(a1-4)Gal(b1-4)GlcNAc(b1-3)Gal(b1-4)Glc
In short: as §1

[11] = target: Gal(b1-4)GlcNAc(b1-2)Man(a1-6)[Man(a1-3)]Man(b1-4)GlcNAc(b1-4)GlcNAc
In short: as §1

[12] = target: Gal(b1-4)GlcNAc(b1-3)[Gal(b1-4)GlcNAc(b1-6)]GalNAc
In short: as §1

[13] = target: Gal(b1-4)GlcNAc(b1-6)Gal(b1-4)GlcNAc(b1-6)GalNAc
In short: as §1

GalNAc4S6S(b1-4)GlcNAc = target: GalNAc4S6S(b1-4)GlcNAc
In short: as §1

GalNAc6S(b1-4)GlcNAc = target: GalNAc6S(b1-4)GlcNAc
In short: as §1

[14] = target: GlcNAc(a1-3)Gal(b1-4)GlcNAc
In short: as §1

[15] = target: GlcNAc(a1-6)Gal(b1-4)GlcNAc
In short: as §1

[16] = target: GlcNAc(b1-2)Man(a1-3)[GlcNAc(b1-2)Man(a1-6)]Man(b1-4)GlcNAc(b1-4)[Fuc(a1-6)]GlcNAc
In short: as §1

[17] = target: GlcNAc(b1-3)Gal(b1-4)GlcNAc(b1-2)Man(a1-3)[GlcNAc(b1-3)Gal(b1-4)GlcNAc(b1-2)Man(a1-6)]Man(b1-4)GlcNAc(b1-4)[Fuc(a1-6)]GlcNAc
In short: as §1

[18] = target: GlcNAc(b1-3)Gal(b1-4)GlcNAc(b1-3)Gal(b1-4)GlcNAc(b1-3)Gal(b1-4)GlcNAc(b1-3)Gal(b1-4)GlcNAc(b1-2)[GlcNAc(b1-3)Gal(b1-4)GlcNAc(b1-3)Gal(b1-4)GlcNAc(b1-3)Gal(b1-4)GlcNAc(b1-3)Gal(b1-4)GlcNAc(b1-6)]Man(a1-6)[GlcNAc(b1-3)Gal(b1-4)GlcNAc(b1-3)Gal(b1-4)GlcNAc(b1-3)Gal(b1-4)GlcNAc(b1-3)Gal(b1-4)GlcNAc(b1-2)Man(a1-3)]Man(b1-4)GlcNAc(b1-4)[Fuc(a1-6)]GlcNAc
In short: as §1

[19] = target: GlcNAc(b1-3)Gal(b1-4)GlcNAc(b1-6)[GlcNAc(b1-3)]Gal(b1-4)GlcNAc
In short: as §1

[20] = target: GlcNAc(b1-3)[GlcNAc(b1-6)]GlcNAc(b1-4)GlcNAc
In short: as §1

GlcNAc(b1-4)GlcNAc = target: GlcNAc(b1-4)GlcNAc
In short: as §1

[21] = target: Man(a1-2)Man(a1-3)[Man(a1-6)]Man(a1-6)[Man(a1-2)Man(a1-3)]Man(b1-4)GlcNAc(b1-4)GlcNAc
In short: as §1

[22] = target: Man(a1-2)Man(a1-6)[Man(a1-3)]Man(a1-6)[Man(a1-2)Man(a1-2)Man(a1-3)]Man
In short: as §1

[23] = target: Man(a1-2)Man(a1-6)[Man(a1-3)]Man(a1-6)[Man(a1-2)Man(a1-2)Man(a1-3)]Man(b1-4)GlcNAc(b1-4)GlcNAc
In short: as §1

Man(a1-3)[Man(a1-6)]Man = target: Man(a1-3)[Man(a1-6)]Man
In short: as §1

[24] = target: Man(a1-3)[Man(a1-6)]Man(a1-6)[Man(a1-2)Man(a1-3)]Man(b1-4)GlcNAc(b1-4)GlcNAc
In short: as §1

[25] = target: Man(a1-3)[Man(a1-6)]Man(a1-6)[Man(a1-3)]Man
In short: as §1

B1: HHA (Hippeastrum hybrid) (protein)
chain: MQQDCNLVLYDVDKPIWASNTGGLARDCHLNMQSDGNLVVYAPRNQVIWASNTQGENGNYVCILQKDRNVVIYGTARWATGTNIHGAGIVGVPGSAPQNTTAEMIKLVRKYLITK
With B1 the “glycan array binding signal (z-score)” value (Fuc(a1-2)Gal) was -0.215, the “glycan array binding signal (z-score)” value [1] was 0.036 and the “glycan array binding signal (z-score)” value [2] was -0.207. The “glycan array binding signal (z-score)” value [3] was -0.21, the “glycan array binding signal (z-score)” value [4] was -0.213 and the “glycan array binding signal (z-score)” value [5] was -0.159. For the same binder, the “glycan array binding signal (z-score)” value [6] was -0.17, the “glycan array binding signal (z-score)” value [7] was -0.255 and the “glycan array binding signal (z-score)” value [8] was -0.196. The “glycan array binding signal (z-score)” value [9] was -0.214, the “glycan array binding signal (z-score)” value [10] was -0.203 and the “glycan array binding signal (z-score)” value [11] was 3.97. The “glycan array binding signal (z-score)” value [12] was -0.247, the “glycan array binding signal (z-score)” value [13] was -0.191 and the “glycan array binding signal (z-score)” value (GalNAc4S6S(b1-4)GlcNAc) was -0.218. The “glycan array binding signal (z-score)” value (GalNAc6S(b1-4)GlcNAc) was -0.209, the “glycan array binding signal (z-score)” value [14] was -0.2 and the “glycan array binding signal (z-score)” value [15] was -0.203. The “glycan array binding signal (z-score)” value [16] was -0.168, the “glycan array binding signal (z-score)” value [17] was -0.147 and the “glycan array binding signal (z-score)” value [18] was -0.124. For the same binder, the “glycan array binding signal (z-score)” value [19] was -0.185, the “glycan array binding signal (z-score)” value [20] was -0.264 and the “glycan array binding signal (z-score)” value (GlcNAc(b1-4)GlcNAc) was -0.211. The “glycan array binding signal (z-score)” value [21] was 3.35, the “glycan array binding signal (z-score)” value [22] was 2.72 and the “glycan array binding signal (z-score)” value [23] was 3.81. For the same binder, the “glycan array binding signal (z-score)” value (Man(a1-3)[Man(a1-6)]Man) was 5.62, the “glycan array binding signal (z-score)” value [24] was 5.57 and the “glycan array binding signal (z-score)” value [25] was 5.35.
